Reference: PubChem BioAssay (NCATS)
Values joined by “and” are separate entries in the source; they are usually repeats but may differ in a detail not shown here. Equal entries are not always repeated. Results filed as inconclusive are left out. The source holds several records for some structures; these can differ, active in one and inactive in another. Active and inactive are the calls of the source. Unless noted, calls come from the whole dose curve; as a rule, active = well fitted curve in the direction sought with a large enough effect; inconclusive = small, poorly fitted or top-dose-only effect, or another doubt; inactive = no such curve, though single readings can be large; an effect the other way counts as inactive or inconclusive.

How the values were obtained:
[1] = Cell Viability - BJ (AID 421; calls by dose curve;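 note: potency is the fitted concentration of half-maximal effect; cells exposed to compound for 40 hours at 37 °C before readout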); conditions: BJ fibroblast viability, qHTS
Outline: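 Normal human BJ foreskin fibroblasts, 1500/well in complete medium, treated 40 hr at 37 °C. Cellular ATP by CellTiter-Glo luminescence; normalized to DMSO and 100 uM tamoxifen, AC50 from Hill fit.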

[2] = Cell Viability - Jurkat (AID 426;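 active = dose-dependent loss of cell ATP signal giving a full or clear fitted curve, ranked by lower potency value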; note: potency is the fitted concentration of half-maximal effect); conditions: qHTS
Outline: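 Jurkat (clone E6-1, human T-cell leukemia) cells, 5000/well in complete medium, were exposed to compound for 40 hr at 37 °C. Viability was read as intracellular ATP by CellTiter-Glo luminescence; AC50 came from Hill fits of concentration-response data.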

[3] = Cell Viability - Hek293 (AID 427;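 active = compounds whose dose-response curve shows a full or clear partial loss of cell viability, called from curve shape rather than a numeric limit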;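 note: potency is the fitted concentration of half-maximal effect; cells exposed to compound for 40 hours at 37 °C before reading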); conditions: qHTS
Outline: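 HEK293 cells in complete medium were exposed to compound for 40 hr at 37 °C, then cellular ATP was read by CellTiter-Glo luminescence. Data were normalized to DMSO (basal) and 100 uM tamoxifen (100% inhibition), and AC50 came from Hill fits.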

[4] = Cell Viability - MRC5 (AID 434; calls by dose curve;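 note: potency is the fitted concentration of half-maximal effect; potency reflects cytotoxicity seen as loss of intracellular ATP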); conditions: MRC5 lung fibroblast viability, qHTS
Outline: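 MRC5 normal human lung fibroblasts, 1500 cells/well, exposed to compound for 40 hr at 37 C. Cellular ATP was read by CellTiter-Glo luminescence; data normalized to DMSO and 100 uM tamoxifen, with AC50 from Hill fits.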

[5] = Cell Viability - SK-N-SH (AID 435; calls by dose curve;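 note: potency is the fitted concentration of half-maximal effect; compound exposure lasted 40 h at 37 °C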); conditions: SK-N-SH neuroblastoma cell viability qHTS
Outline: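 SK-N-SH human neuroblastoma cells (1500/well) were exposed to compounds in complete medium for 40 h at 37 °C, and intracellular ATP was then measured by CellTiter-Glo luminescence. AC50 was taken from Hill fits, normalized to DMSO and 100 uM tamoxifen.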

[6] = biological target: Mitogen-activated protein kinase 10 (Mus musculus) (UniProt Q61831); assay: JNK3 AlphaScreen Assay (AID 530; active = well fitted curve in either direction with a large enough effect, not every such curve was filed as active;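 note: kinase came from lysate of stimulated human HepG2 cells; signal reports phosphorylation of biotinylated GST-cJun 1-79 at Ser73 with 10 µM ATP; % is set by controls: 0 for no effect and ±100 for the full control effect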)
Outline: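 qHTS format: compounds tested as titrations against IL-1beta/TNF-alpha-activated HepG2 lysate JNK3 with biotin-GST-cJun substrate and 10 uM ATP at room temperature. Loss of anti-phospho-cJun AlphaScreen signal indicates inhibition.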

[7] = Cellular Toxicity (caspase-3) Renal Proximal Tubule (AID 667); conditions: renal proximal tubule cells; at 91.7 µM (top of the series) unless noted;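 note: cells exposed to compound for 16 hours at 37 °C before detection; 0% = DMSO basal and 100% = 10 µM staurosporine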
Outline: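 Primary rat proximal tubule cells, 1000/well, 5 h plating at 37 °C, then compound 16 h at 37 °C. Caspase-Glo 3/7 reagent, 1 h RT, luminescence. Normalized to DMSO (basal) and 10 uM staurosporine (100%); Hill-fit AC50.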

[8] = biological target: Cytochrome P450 3A4 (Homo sapiens) (UniProt P08684); assay: qHTS Assay for Activators of Cytochrome P450 3A4 (AID 885); note: nearly all actives have a fitted effect of over 65% in size
Sequence of Cytochrome P450 3A4 (Homo sapiens) (P08684 whole entry, looked up): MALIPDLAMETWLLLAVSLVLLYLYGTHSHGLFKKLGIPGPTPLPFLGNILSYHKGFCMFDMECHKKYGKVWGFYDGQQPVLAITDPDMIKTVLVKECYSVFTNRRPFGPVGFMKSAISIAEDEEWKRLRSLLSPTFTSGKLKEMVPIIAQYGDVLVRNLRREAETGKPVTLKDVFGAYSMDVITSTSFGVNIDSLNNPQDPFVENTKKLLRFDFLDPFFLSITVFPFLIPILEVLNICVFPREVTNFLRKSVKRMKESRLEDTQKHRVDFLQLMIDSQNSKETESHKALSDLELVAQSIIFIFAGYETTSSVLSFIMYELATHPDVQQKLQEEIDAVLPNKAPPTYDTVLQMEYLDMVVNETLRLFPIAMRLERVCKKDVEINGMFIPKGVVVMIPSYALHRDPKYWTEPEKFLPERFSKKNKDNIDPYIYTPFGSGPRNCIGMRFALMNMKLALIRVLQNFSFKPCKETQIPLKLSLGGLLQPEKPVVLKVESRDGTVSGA
Outline: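 Human CYP3A4 (20 nM) with Luciferin-PPXE at 25 uM (its KM) in 200 mM KPO4; 10 min compound preincubation, then NADPH regeneration and 60 min reaction at RT. Luciferin read by luminescence; normalized to 57 uM ketoconazole full inhibition.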

[9] = MultiTox-Fluor Cytotoxicity Assay - LYMP1-002 - Live Cells (AID 955); note: potency is the fitted concentration of half-maximal effect
Outline: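 Human lymphoblastoid LYMP1-002 cells, 2500/well in complete medium, rested 5 hr at 37 C, then exposed to compounds for 16 hr at 37 C. Live-cell protease cleavage of GF-AFC read by fluorescence (Ex/Em 405/510) after 60 min at room temperature; AC50 from Hill fits.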

[10] = MultiTox-Fluor Cytotoxicity Assay - LYMP1-003 - Live Cells (AID 962); note: potency is the fitted concentration of half-maximal effect
Outline: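 LYMP1-003 human lymphoblastoid cells (2500/well) in complete medium were preincubated 5 hr at 37 C, then exposed to compounds for 16 hr at 37 C. Live-cell protease cleavage of GF-AFC read by fluorescence (Ex/Em 405/510); AC50 from Hill fits.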

[11] = Cell Viability - LYMP2-008 (AID 980); note: nearly all actives have a fitted effect of over 60% in size; note: potency is the fitted concentration of half-maximal effect
Outline: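 Human lymphoblastoid cells (2500/well) were plated, held 5 hr at 37 C, then exposed to compounds for 24 hr at 37 C in complete medium. Intracellular ATP was read by CellTiter-Glo luminescence; AC50 from Hill-fitted concentration-response.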

[12] = qHTS assay for environmental chemicals that activate the Aryl hydrocarbon Receptor (AhR) signaling pathway (AID 651777); conditions: 1A2-DRE human hepatoma cells, luciferase, 24 h; activation: stronger effect = higher value; note: nearly all actives have a fitted effect of over 15% in size; note: potency is the fitted concentration of half-maximal effect; for activation: % of control where 0% means no effect
Outline: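 Human hepatoma 1A2-DRE cells, stably carrying a dioxin response element and CYP1A2 promoter driving luciferase, were exposed to compounds for 24 hr at 37 C and 5% CO2. Luciferase signal was then read after 30 min One-Glo at room temperature.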

[13] = qHTS assay for small molecule agonists of the antioxidant response element (ARE) signaling pathway measured by Nrf2-dependant transcriptional activity - cell viability counter screen (AID 720653; active = well fitted curve in the direction sought with a large enough effect in the repeat runs; an effect the other way counts as inactive or inconclusive; note: potency is the fitted concentration of half-maximal effect; for max response: % is set by controls: 0 for no effect and ±100 for the full control effect); conditions: ARE-bla HepG2 viability, CellTiter-Glo ATP luminescence, 16 h; max response: stronger effect = lower value
Outline: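 ARE-bla HepG2 cells treated with compounds for 16 h at 37C; this counter screen measures viability as intracellular ATP by CellTiter-Glo luminescence after 30 min at room temperature.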

[14] = biological target: Glucocorticoid receptor (Homo sapiens) (UniProt P04150); assay: GR-GFP Redistribution (AID 450;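 active = compounds whose dose series gives a full or clear partial fitted curve of increased nuclear translocation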; note: potency is the fitted concentration of half-maximal effect); conditions: U2OS GR-GFP nuclear translocation, laser cytometry, 2 h
Sequence of Glucocorticoid receptor (Homo sapiens) (P04150 whole entry, looked up, the tested form may be a part): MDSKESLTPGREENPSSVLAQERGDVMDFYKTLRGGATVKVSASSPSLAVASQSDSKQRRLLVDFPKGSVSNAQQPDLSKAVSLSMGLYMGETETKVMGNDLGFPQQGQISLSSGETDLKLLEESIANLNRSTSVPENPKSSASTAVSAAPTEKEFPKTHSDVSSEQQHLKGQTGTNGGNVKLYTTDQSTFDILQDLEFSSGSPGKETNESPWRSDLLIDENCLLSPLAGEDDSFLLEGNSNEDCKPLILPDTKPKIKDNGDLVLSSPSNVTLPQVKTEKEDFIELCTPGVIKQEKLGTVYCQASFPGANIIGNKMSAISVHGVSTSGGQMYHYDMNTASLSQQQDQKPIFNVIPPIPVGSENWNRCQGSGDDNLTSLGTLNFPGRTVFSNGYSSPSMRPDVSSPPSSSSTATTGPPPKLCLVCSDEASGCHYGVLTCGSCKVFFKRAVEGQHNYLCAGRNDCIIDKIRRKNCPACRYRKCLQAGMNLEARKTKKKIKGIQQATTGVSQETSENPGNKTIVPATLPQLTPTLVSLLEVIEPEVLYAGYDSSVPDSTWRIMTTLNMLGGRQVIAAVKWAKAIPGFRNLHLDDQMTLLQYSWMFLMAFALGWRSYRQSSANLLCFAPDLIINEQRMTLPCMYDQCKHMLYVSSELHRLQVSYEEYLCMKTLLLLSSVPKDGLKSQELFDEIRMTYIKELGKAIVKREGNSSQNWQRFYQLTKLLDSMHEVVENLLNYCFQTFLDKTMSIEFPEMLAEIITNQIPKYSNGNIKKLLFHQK

[15] = biological target: Cytochrome P450 1A2 (Homo sapiens) (UniProt P05177); assay: p450-cyp1a2 (AID 410; calls by dose curve; note: potency is the fitted concentration of half-maximal effect)
Sequence of Cytochrome P450 1A2 (Homo sapiens) (P05177 whole entry, looked up): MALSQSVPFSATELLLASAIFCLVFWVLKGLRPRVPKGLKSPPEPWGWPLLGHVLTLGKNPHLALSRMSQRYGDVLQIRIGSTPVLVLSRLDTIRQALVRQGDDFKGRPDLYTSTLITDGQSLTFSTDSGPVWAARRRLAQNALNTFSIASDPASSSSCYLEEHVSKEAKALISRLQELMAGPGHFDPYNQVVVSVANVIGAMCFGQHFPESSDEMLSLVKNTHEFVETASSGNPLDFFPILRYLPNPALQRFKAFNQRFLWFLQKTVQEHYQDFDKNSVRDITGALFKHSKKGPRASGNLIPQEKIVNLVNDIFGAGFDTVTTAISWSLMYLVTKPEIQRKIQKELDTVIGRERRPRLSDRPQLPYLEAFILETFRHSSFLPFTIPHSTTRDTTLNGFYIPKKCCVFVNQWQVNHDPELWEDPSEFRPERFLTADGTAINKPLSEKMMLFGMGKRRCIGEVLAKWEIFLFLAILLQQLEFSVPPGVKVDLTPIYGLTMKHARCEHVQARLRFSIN
Outline: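 Human CYP1A2 (20nM) demethylated Luciferin-ME at its Km (100uM) in 100mM KPO4. After 10 min compound preincubation, NADPH regeneration ran the reaction 60 min at room temperature. Luciferin was read by luminescence, normalized to 57 uM furafylline.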

[16] = biological target: Glucocorticoid receptor (Homo sapiens) (UniProt P04150); assay: GR-EFC Redistribution (AID 451; calls by dose curve; note: potency is the fitted concentration of half-maximal effect); conditions: CHO-K1 GR-EFC translocation, beta-gal luminescence, 2 h
Outline: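 CHO-K1 cells expressing nuclear EA and GR-ED fragments of b-gal; compounds titrated up to 46 uM final, 2 h at 37 C. GR nuclear translocation read as complemented b-gal luminescence after 1 h RT detection.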

[17] = biological target: 3',5'-cyclic-AMP phosphodiesterase 4B (Homo sapiens) (UniProt Q07343); assay: qHTS Assay for Inhibitors of PDE-IV (AID 607; active = well fitted activation curve with a large enough effect in the main read-out, with a control signal flat, not every such curve was filed as active; note: % of control where 0% means no effect)
Sequence of 3',5'-cyclic-AMP phosphodiesterase 4B (Homo sapiens) (Q07343 whole entry, looked up): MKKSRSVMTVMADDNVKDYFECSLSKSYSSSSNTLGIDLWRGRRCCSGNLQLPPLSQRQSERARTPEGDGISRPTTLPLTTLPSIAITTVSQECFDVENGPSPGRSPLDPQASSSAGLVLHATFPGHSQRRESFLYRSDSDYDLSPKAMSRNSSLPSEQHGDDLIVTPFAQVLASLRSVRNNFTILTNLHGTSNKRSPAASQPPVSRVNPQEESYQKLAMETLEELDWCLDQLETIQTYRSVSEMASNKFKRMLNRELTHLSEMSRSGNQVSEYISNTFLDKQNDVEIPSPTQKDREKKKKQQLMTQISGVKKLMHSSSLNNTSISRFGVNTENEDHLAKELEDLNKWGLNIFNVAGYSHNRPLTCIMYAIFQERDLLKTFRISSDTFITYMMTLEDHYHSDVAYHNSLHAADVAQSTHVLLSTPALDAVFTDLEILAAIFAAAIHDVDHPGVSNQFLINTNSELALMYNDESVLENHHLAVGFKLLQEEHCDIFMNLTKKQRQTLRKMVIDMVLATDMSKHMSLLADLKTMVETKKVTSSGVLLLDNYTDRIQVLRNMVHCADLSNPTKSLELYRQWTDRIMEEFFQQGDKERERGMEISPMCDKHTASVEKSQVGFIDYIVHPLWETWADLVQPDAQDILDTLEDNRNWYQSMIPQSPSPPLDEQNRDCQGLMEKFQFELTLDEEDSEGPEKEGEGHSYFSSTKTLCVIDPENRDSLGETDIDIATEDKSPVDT
Outline: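 HEK293 ACTOne cells with CNG channel (1000/well), endogenous PDE4; membrane potential dye, compounds up to 22.9 uM final. Fluorescence Ex 535/Em 590; RO 20-1724 (100 uM final) as reference.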

[18] = biological target: Cytochrome P450 2C9 (Homo sapiens) (UniProt P11712); assay: qHTS Assay for Inhibitors and Substrates of Cytochrome P450 2C9 (AID 883); note: potency is the fitted concentration of half-maximal effect; nearly all actives have a fitted effect of over 60% in size
Sequence of Cytochrome P450 2C9 (Homo sapiens) (P11712 whole entry, looked up): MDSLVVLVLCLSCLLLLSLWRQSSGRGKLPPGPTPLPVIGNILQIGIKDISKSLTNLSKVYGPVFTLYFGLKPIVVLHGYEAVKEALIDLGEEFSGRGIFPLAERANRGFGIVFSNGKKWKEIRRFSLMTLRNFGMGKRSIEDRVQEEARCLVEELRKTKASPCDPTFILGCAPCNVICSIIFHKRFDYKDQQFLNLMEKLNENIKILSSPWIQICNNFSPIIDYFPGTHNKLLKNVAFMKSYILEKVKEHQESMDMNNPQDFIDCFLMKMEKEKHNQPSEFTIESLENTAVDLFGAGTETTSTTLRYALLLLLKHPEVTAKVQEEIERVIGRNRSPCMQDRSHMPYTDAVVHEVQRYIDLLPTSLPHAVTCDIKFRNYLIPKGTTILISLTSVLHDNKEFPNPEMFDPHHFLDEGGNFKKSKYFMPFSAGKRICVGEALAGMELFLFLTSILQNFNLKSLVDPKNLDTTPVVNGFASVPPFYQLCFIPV
Outline: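 10nM CYP2C9 + 100uM Luciferin-H (=KM), 25mM KPO4; cpd 10 min 37C; NADPH regen, 60 min 37C; stop/detect with P450 Glo-Buffer 20 min; luminescence. Norm. to 57uM sulphaphenazole as full inhibition.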

[19] = biological target: Cytochrome P450 2D6 (Homo sapiens) (UniProt P10635); assay: qHTS Assay for Inhibitors and Substrates of Cytochrome P450 2D6 (AID 891); note: potency is the fitted concentration of half-maximal effect; nearly all actives have a fitted effect of over 60% in size
Sequence of Cytochrome P450 2D6 (Homo sapiens) (P10635 whole entry, looked up): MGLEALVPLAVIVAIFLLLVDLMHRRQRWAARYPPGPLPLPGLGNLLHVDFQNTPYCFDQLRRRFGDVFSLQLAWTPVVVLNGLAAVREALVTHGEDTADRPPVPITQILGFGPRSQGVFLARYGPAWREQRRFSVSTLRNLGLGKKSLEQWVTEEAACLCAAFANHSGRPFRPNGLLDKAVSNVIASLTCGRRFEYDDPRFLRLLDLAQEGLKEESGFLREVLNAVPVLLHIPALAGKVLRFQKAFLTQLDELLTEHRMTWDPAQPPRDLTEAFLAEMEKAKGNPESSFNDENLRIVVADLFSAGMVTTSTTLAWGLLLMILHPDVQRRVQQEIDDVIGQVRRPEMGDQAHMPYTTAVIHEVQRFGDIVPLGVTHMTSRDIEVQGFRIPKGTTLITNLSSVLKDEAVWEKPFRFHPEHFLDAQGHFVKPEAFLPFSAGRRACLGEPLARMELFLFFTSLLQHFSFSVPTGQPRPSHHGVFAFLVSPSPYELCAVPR
Outline: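 Human CYP2D6 (5 nM) with 30 uM Luciferin-ME EGE (at Km) in 100 mM KPO4, compound preincubated 10 min, then NADPH regeneration system for 60 min at room temperature. Luciferin read by luminescence; normalized to 1.43 uM quinidine.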

[20] = biological target: Cytochrome P450 2C19 (Homo sapiens) (UniProt P33261); assay: qHTS Assay for Inhibitors and Substrates of Cytochrome P450 2C19 (AID 899); note: potency is the fitted concentration of half-maximal effect; nearly all actives have a fitted effect of over 60% in size
Sequence of Cytochrome P450 2C19 (Homo sapiens) (P33261 whole entry, looked up): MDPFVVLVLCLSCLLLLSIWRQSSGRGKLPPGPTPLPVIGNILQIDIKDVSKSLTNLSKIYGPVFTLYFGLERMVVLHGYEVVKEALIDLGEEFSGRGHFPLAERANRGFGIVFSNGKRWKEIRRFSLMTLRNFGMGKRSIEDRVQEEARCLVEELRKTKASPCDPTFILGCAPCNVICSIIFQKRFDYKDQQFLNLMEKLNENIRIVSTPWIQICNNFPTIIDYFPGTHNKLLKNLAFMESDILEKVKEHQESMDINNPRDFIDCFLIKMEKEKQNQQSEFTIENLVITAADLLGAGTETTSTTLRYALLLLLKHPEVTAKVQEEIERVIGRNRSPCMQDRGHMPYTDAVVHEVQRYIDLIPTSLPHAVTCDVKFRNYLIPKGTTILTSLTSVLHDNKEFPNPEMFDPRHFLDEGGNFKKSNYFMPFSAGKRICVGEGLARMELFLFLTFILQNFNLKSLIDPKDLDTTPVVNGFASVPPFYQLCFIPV
Outline: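 Luminescent read-out of luciferin formed from Luciferin-H EGE (10uM, equal to KM). Enzyme 5nM in 50mM KPO4; compound added, 10 min at 37C, then NADPH regenerating system for 60 min at 37C. Full inhibition defined by 57uM ketoconazole.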

O=C1C2(Cl)C3(Cl)C4(Cl)C(Cl)(Cl)C5(Cl)C3(Cl)C1(Cl)C5(Cl)C24Cl (stereo unspecified)
active: Potency [1] 26.8 µM and 61.3 µM | Potency [2] 32.8 µM and 53.4 µM | Potency [3] 30.2 µM and 47.2 µM | Potency [4] 39.7 µM and 48.6 µM | Potency [5] 33.3 µM and 51.3 µM | Potency [9] 31.6 µM | Potency [10] 39.8 µM and 50.1 µM | Potency [11] 50.1 µM | Potency [13] 50.1 µM
inactive: outcome [6] | caspase-3 activation [7] -3.9% | Potency [8] | activation [12] 0.0088% and 4.7% | max response [13] 5.47%

FC(F)(F)c1ccc(Cl)cc1
inactive: Potency [1] > 92 µM | Potency [2] > 92 µM | Potency [3] > 92 µM | Potency [4] > 92 µM | Potency [5] > 92 µM | outcome [6] | caspase-3 activation [7] 5.86% [at 91.7 µM, primary cells freshly taken from rat, solvent-only wells 0%, staurosporine 100%] | Potency [9] | Potency [10] | Potency [11] | activation [12] 0.0226% and 0.781% | max response [13] 7.1% and -8.38%

CCN(CC)CCN=C(C)c1c(O)n(-c2ccccc2OC)c(=O)[nH]c1=O
inactive: Potency [14] > 20.6 µM

Cn1c(O)c(C(=O)c2ccccc2Cl)c(=O)n(C)c1=O
inactive: Potency [14] > 20.6 µM

Oc1c(Br)c(Br)c(Br)c(Br)c1Br
inactive: Potency [1] > 92 µM | Potency [4] > 92 µM | Potency [5] 57 µM | caspase-3 activation [7] 1.89% | Potency [9] | Potency [10] | Potency [11] | activation [12] 0.143% | max response [13] -1.75%
active: Potency [2] 39.1 µM

O=[N+]([O-])C(Br)Br
inactive: Potency [3] > 92 µM | caspase-3 activation [7] 2.88% | Potency [9] | Potency [10] | activation [12] 1.61% | max response [13] -11.4%
active: Potency [2] 24.4 µM | Potency [11] 12.6 µM

CN[C@@H](C)[C@@H](O)c1ccccc1
inactive: Potency [14] > 46 µM | Potency [16] > 46 µM | outcome [17] | Potency [8]
active: Potency [15] 3.16 µM | Potency [18] 0.794 µM | Potency [19] 12.6 µM | Potency [20] 1.58 µM

CCC/C=C(\CCC)C(NP(=O)(c1ccccc1)c1ccccc1)c1ccccc1 (stereo unspecified)
active: Potency [15] 15.8 µM
inactive: outcome [6] | Potency [8]

Cc1ccc(O)cc1C
inactive: Potency [1] > 92 µM | Potency [2] > 92 µM | Potency [3] > 92 µM | Potency [4] > 92 µM | Potency [5] > 92 µM | activation [12] 0.215% | max response [13] -2.94%

[Cd+2].[Cl-].[Cl-]
inactive: Potency [4] > 92 µM | outcome [6] | caspase-3 activation [7] -13.6% | Potency [8] | Potency [9] | Potency [10] | activation [12] 0.0733%
active: Potency [3] 51.2 µM | Potency [11] 39.8 µM

O=[N+]([O-])c1ccccc1Cl
inactive: Potency [1] > 92 µM | Potency [2] > 92 µM | Potency [3] > 92 µM | Potency [4] > 92 µM | Potency [5] > 92 µM | activation [12] -0.478% and -0.511% | max response [13] 10.4% and -3.52%

ClC1=C(Cl)C2(Cl)C3C(Cl)C(Cl)CC3C1(Cl)C2(Cl)Cl (stereo unspecified)
active: Potency [2] 60.7 µM | Potency [3] 72.7 µM
inactive: outcome [6] | caspase-3 activation [7] 19% | Potency [8] | Potency [9] | Potency [10] | Potency [11] | max response [13] -13.1%

CCCc1cc2c(n1CCO)C(C)C1CN(C(=O)c3ccccc3)C(C)(C(=O)OC)C21 (stereo unspecified)
inactive: Potency [15] | outcome [6] | outcome [17] | Potency [8]

CC(=O)[O-].CC(=O)[O-].O.O.[Cd+2]
inactive: Potency [1] > 92 µM | Potency [4] > 92 µM | outcome [6] | caspase-3 activation [7] -14.3% [at 91.7 µM, primary cells freshly taken from rat, solvent-only wells 0%, staurosporine 100%] | Potency [8] | Potency [9] | Potency [10] | activation [12] 1.94%
active: Potency [11] 50.1 µM | Potency [13] 10 µM

c1ccc2cc3c(cc2c1)-c1cccc2cccc-3c12
inactive: Potency [1] > 92 µM | Potency [2] > 92 µM | Potency [3] > 92 µM | Potency [4] > 92 µM | Potency [5] > 92 µM | caspase-3 activation [7] -4.56% | Potency [9] | Potency [10] | Potency [11] | max response [13] -11.7% and -17%
active: Potency [12] 2.82 µM and 2.51 µM

N#CSCSC#N
inactive: outcome [6] | caspase-3 activation [7] -11.6% | activation [12] 3.48% and -14.5%
active: Potency [1] 14.4 µM | Potency [2] 3.31 µM | Potency [3] 34.5 µM | Potency [4] 41.4 µM | Potency [5] 14 µM | Potency [9] 15.8 µM | Potency [10] 39.8 µM | Potency [11] 7.94 µM | Potency [13] 44.7 µM and 39.8 µM
